Consider 21 compounds from PubChem BioAssay (NCATS).

Each structure is given as a SMILES string. Inconclusive results are not listed. Unmarked numbers belong to inactive results. Activity calls are given as the source filed them. Calls come from the whole dose curve; as a rule, active = well fitted curve in the direction sought with a large enough effect; inconclusive = small, poorly fitted or top-dose-only effect, or another doubt; inactive = no such curve, though single readings can be large; an effect the other way counts as inactive or inconclusive.

Assay [1] addresses Rap guanine nucleotide exchange factor 3 (Homo sapiens) (UniProt O95398). The experiment in a line: Confirmatory qHTS for agonist of cAMP-regulated guanine nucleotide exchange factor 3 (EPAC1) (AID 1645881).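 Note: EPAC1 catalysed release of BODIPY-GDP from Rap1B seen as fluorescence loss; 100% = effect of cAMP agonist control; nearly all actives have a fitted effect of over 75% in size.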
Assay [2] deals with Rap guanine nucleotide exchange factor 4 (Homo sapiens) (UniProt Q8WZA2). The experiment in a line: Confirmatory qHTS for agonist of cAMP-regulated guanine nucleotide exchange factor 4 (EPAC2) (AID 1645884).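 Note: nucleotide exchange releases bodipy-GDP from Rap1 and this lowers its fluorescence; % is set by controls: 0 for no effect and ±100 for the full control effect; nearly all actives have a fitted effect of over 65% in size.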
Assay [3] shares this target. The experiment in a line: Confirmatory qHTS for antagonist of cAMP-regulated guanine nucleotide exchange factor 4 (EPAC2) (AID 1645885). For activity change, negative = inhibition: % is set by controls: 0 for no effect and ±100 for the full control effect. Note: nearly all actives have a fitted effect of over 25% in size.
Assay [4] has as its target Rap guanine nucleotide exchange factor 3 (Homo sapiens) (UniProt O95398). The experiment in a line: Counterscreen qHTS for antagonist of cAMP-regulated guanine nucleotide exchange factor 3 (EPAC1) (AID 1645888).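 Note: fluorescence loss as bound BODIPY-GDP is released from Rap1B; % of control where 0% means no effect.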 Put shortly: (§1)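 Measured: fluorescence of BODIPY-GDP bound to Rap1B, which falls as exchange proceeds. Conditions include 50 uM competing GDP, 5 and 30 min reads, and a later cAMP challenge for antagonist detection.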

For assay [5] the target is unchanged. The assay can be described thus: Counterscreen qHTS for agonist of cAMP-regulated guanine nucleotide exchange factor 3 (EPAC1) (AID 1645889). For activation: % of control where 0% means no effect. Note: nearly all actives have a fitted effect of over 40% in size. Note: potency is the fitted concentration of half-maximal effect. Summed up:
as §1

Chain of Rap guanine nucleotide exchange factor 3 (Homo sapiens) (O95398 whole entry, looked up): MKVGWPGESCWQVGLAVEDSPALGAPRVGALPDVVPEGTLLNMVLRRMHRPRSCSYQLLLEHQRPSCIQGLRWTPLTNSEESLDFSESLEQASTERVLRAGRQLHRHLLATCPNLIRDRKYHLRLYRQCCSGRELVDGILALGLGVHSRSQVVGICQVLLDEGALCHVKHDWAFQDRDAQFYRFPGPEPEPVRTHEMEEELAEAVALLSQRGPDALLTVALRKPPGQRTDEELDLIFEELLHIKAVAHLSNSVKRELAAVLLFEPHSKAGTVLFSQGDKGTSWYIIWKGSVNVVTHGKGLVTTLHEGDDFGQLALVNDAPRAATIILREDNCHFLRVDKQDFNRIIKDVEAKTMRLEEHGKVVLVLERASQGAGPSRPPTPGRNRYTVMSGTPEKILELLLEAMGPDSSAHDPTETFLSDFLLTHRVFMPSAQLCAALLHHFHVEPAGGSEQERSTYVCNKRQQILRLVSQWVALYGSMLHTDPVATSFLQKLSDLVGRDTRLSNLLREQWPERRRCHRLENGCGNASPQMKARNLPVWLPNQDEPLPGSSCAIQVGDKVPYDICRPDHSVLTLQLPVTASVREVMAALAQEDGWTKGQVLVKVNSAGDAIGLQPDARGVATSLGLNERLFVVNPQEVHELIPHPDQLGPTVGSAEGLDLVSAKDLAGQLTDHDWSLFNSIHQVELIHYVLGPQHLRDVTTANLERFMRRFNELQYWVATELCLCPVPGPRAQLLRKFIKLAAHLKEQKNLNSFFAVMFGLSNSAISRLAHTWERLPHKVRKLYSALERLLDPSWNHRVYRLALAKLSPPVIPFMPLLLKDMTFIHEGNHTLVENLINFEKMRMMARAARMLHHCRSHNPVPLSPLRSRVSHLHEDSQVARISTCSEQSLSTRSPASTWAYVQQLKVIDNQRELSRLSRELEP
Chain of Rap guanine nucleotide exchange factor 4 (Homo sapiens) (Q8WZA2 whole entry, looked up): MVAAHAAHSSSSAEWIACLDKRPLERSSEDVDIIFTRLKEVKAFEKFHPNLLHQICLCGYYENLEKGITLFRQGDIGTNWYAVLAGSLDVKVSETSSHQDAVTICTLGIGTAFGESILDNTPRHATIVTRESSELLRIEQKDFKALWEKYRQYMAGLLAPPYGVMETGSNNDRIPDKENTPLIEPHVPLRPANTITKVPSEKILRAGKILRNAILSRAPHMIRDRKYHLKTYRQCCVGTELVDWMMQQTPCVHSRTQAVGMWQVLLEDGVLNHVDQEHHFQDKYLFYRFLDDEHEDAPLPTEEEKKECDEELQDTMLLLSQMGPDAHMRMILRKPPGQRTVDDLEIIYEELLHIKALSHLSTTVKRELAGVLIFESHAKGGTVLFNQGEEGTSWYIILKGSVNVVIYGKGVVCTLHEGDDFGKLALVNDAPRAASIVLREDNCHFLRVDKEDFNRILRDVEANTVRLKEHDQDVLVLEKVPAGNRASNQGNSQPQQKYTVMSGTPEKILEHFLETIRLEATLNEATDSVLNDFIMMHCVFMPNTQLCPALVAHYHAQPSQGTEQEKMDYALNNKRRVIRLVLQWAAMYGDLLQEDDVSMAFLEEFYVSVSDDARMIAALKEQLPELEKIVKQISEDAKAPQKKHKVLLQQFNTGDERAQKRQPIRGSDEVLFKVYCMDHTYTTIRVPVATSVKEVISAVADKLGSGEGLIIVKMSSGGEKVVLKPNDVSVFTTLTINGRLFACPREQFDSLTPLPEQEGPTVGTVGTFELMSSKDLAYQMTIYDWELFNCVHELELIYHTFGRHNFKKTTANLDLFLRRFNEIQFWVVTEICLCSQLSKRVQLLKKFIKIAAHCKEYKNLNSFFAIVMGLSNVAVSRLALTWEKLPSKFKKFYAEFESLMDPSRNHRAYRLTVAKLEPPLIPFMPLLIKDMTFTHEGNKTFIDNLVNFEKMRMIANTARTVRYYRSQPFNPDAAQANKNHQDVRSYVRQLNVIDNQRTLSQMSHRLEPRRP

Turning to `CC(Oc1ccc(Cl)cc1)C(=O)Nc1sccc1C(N)=O` (stereo not given), the Potency result in assay [1] and in assay [3] was “inactive” each time. Further, the activation in assay [2] is 0.0366% [at 17.1 µM, percent relative to cAMP agonist control]; in assay [5] it was 24.1% [at 30.8 µM]. For the same compound, the activity change, negative = inhibition in assay [4] is -14.6% [at 30.8 µM].

In the case of `CCCCOc1cccc(C2C(C(=O)c3ccc(C)o3)=C(O)C(=O)N2c2nnc(C)s2)c1` (stereo not given), the Potency result in assay [1], in assay [2], in assay [3], in assay [4] and in assay [5] was “inactive” in each case.

In the case of `C=CCN1C(=O)/C(=C/c2ccc(OCC(=O)O)cc2)S/C1=N/c1nccs1`, the Potency entry in assay [1] and in assay [3] was “inactive” throughout. Also, the activation was 0% [at 17.1 µM, percent relative to cAMP agonist control] in assay [2] and 14.3% [at 30.8 µM] in assay [5]. In addition, the activity change, negative = inhibition in assay [4] was -1.64% [at 30.8 µM].

On to `CCCOC(=O)c1c(NC(=O)C2C3C=CC(C3)C2C(=O)O)sc2c1CCC(C)C2` (stereo not given), for which the Potency result in assay [1] and in assay [3] was “inactive” in each case. For the same compound, the activation was 8.63% [at 17.1 µM, percent relative to cAMP agonist control] in assay [2] and 40.1% [at 30.8 µM] in assay [5]. Further, in assay [4], the activity change, negative = inhibition was 1.23% [at 30.8 µM].

Take `CCN(c1ccc(NC(=O)CCc2nc3sc4c(c3c(=O)[nH]2)CCCC4)cc1)C(C)C`: the Potency entry in assay [1] and in assay [3] was “inactive” throughout. The activation in assay [2] was -1.91% [at 17.1 µM, percent relative to cAMP agonist control]; in assay [5], 2.05% [at 30.8 µM]. Further, in assay [4], the activity change, negative = inhibition was -10.9% [at 30.8 µM].

Consider `COCC(=O)Oc1c(Sc2ccccc2[N+](=O)[O-])c(C)nn1C(C)(C)C`, for which the Potency entry in assay [1], in assay [2], in assay [3], in assay [4] and in assay [5] was “inactive” throughout.

Consider `CCCc1nc2c(=O)n(C)c(=O)nc-2n(C)n1`, for which the Potency entry in assay [1], in assay [2], in assay [3], in assay [4] and in assay [5] was “inactive” in each case.

`C[C@@H]1CC=C[C@H]2[C@H]1C(=O)N(Cc1ccccc1)[C@H]2c1ccc(C(F)(F)F)cc1`: the Potency result in assay [1] and in assay [3] was “inactive” in each case. In addition, the activation in assay [2] was -4.74% [at 17.1 µM, percent relative to cAMP agonist control]; in assay [5], 7.88% [at 30.8 µM]. The activity change, negative = inhibition in assay [4] is -9.3% [at 30.8 µM].

Regarding `Clc1ccc(Cn2c(/C=C/c3ccco3)nc3ccccc32)cc1`, the Potency result in assay [1], in assay [2], in assay [3], in assay [4] and in assay [5] was “inactive” each time.

For `COc1ccc(S(=O)(=O)NC(=O)C2(C)CCN2C(=O)C2(c3ccccc3)CCCC2)cc1` (stereo not given), the Potency result in assay [1] and in assay [3] was “inactive” in each case. The activation in assay [2] is -3.86% [at 17.1 µM, percent relative to cAMP agonist control]; in assay [5], -0.406% [at 30.8 µM]. For the same compound, the activity change, negative = inhibition in assay [4] was -2.65% [at 30.8 µM].

For the compound `Cc1ccc(C(=O)Cc2ccccc2)c(O)c1`, the Potency entry in assay [1] and in assay [3] was “inactive” throughout. Also, the activation is 0.272% [at 17.1 µM, percent relative to cAMP agonist control] in assay [2] and 23.4% [at 30.8 µM] in assay [5]. The activity change, negative = inhibition in assay [4] was -3.71% [at 30.8 µM].

`Brc1ccc(/C=N/Nc2nc3ccccc3o2)cc1`: the Potency entry in assay [1], in assay [2], in assay [3], in assay [4] and in assay [5] was “inactive” throughout.

Regarding `Cc1ccc(NC2c3ncccc3C(=O)N2Cc2cccs2)cc1` (stereo not given), the Potency result in assay [1] and in assay [3] was “inactive” throughout. Further, the activation was -5.52% [at 17.1 µM, percent relative to cAMP agonist control] in assay [2] and 1.62% [at 30.8 µM] in assay [5]. Further, in assay [4], the activity change, negative = inhibition is 8.01% [at 30.8 µM].

Regarding `O=C(O)CCn1cc(/C=C\C(=O)c2ccc(Cl)cc2)c(-c2cccc(Br)c2)n1`, the Potency entry in assay [1] and in assay [3] was “inactive” in each case. For the same compound, the activation in assay [2] is 4.02% [at 17.1 µM, percent relative to cAMP agonist control]; in assay [5], 15.3% [at 30.8 µM]. For the same compound, in assay [4], the activity change, negative = inhibition was 0.257% [at 30.8 µM].

Consider `Cc1ccc(-c2csc(/C(C#N)=C(\O)CCl)n2)cc1`, for which the Potency result in assay [1] and in assay [3] was “inactive” each time. Moreover, the activation in assay [2] was -6.35% [at 17.1 µM, percent relative to cAMP agonist control]; in assay [5], 14.1% [at 30.8 µM]. In addition, the activity change, negative = inhibition in assay [4] was -2.33% [at 30.8 µM].

Consider `Cn1c(/N=C/c2c(O)ccc3ccccc23)nc2ccccc21`, for which the Potency entry in assay [1], in assay [2], in assay [3], in assay [4] and in assay [5] was “inactive” each time.

On to `Cc1cccc(Cn2c(=O)oc3ccc(C)cc32)c1`, for which the Potency result in assay [1] and in assay [3] was “inactive” throughout. The activation in assay [2] is 1.77% [at 17.1 µM, percent relative to cAMP agonist control]; in assay [5], 19.6% [at 30.8 µM]. The activity change, negative = inhibition in assay [4] was 0.42% [at 30.8 µM].

Turning to `Cc1ccc(C)c(-c2ccc(=O)n(Cc3ccc(F)cc3Cl)n2)c1`, the Potency result in assay [1], in assay [2], in assay [3], in assay [4] and in assay [5] was “inactive” in each case.

With `CC(=O)/C(=N/Nc1ccccc1)Sc1nnc(CCc2ccccc2)n1-c1ccccc1`, the Potency result in assay [1], in assay [2], in assay [3], in assay [4] and in assay [5] was “inactive” in each case.

As to `CC1CCCN(c2nc3ccccc3nc2C(C#N)S(=O)(=O)c2ccccc2)C1` (stereo not given), the Potency entry in assay [1], in assay [2], in assay [3] and in assay [4] was “inactive” throughout. In addition, in assay [5], the Potency was 22.4 µM (active).

Take `CC1CC2(NC(=O)NC2=O)C(C)CN1C` (stereo not given): the Potency result in assay [1], in assay [2], in assay [3], in assay [4] and in assay [5] was “inactive” each time.
